The sequences below were run on THRa homodimer (NR concentration 90 nM) (assay: PBM binding z-score (relative to random genomic background probes); higher = stronger binding; sequences stand for … in GC…GCGATTGACAGCGTAGAATGAAGG).
Outline: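 Binding z-scores take random background probes as their reference. They come from custom Agilent 4×180K protein-binding microarrays incubated 1 h with ligand-free nuclear receptor dimers, with antibodies against each partner (one per run) detecting binding. Scanned fluorescence was regression-normalized.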

Sequence | PBM binding z-score
ATATGTTGGTTAAGGGTCATTCAGGTTGGTTCGC | 2.24
CGTCAAAGTTCACGGTAACGTAACAGAAAGCAGC | -0.36
CCTACTGGCCCAAAAAGGTCATTGATGCCGATAA | 1.13
CCGACTGGGGCAAAGGTTTCCATACTCAGTACGA | -0.282
AGAATGAGGTTGAGATCAGGGAAACAGAATACAT | -0.0652
TGTCGGAGGACACGAAAGGTCAGAGCTCGACATC | 1.3
CCTAGCAGGCCAATCTGGGTCACTCATGGCTTGA | 0.363
CCTTACGGGTCACTCCAGGTTATAACATCGGAGT | 0.437
ACTAGCAGGCCAAGTTTGGGTCATTCAAACAAAG | 0.849
TCTACTAGGTCAGTTGGTCAGCTAACGAGCTGCC | 0.622
CCGACTCGGGCAAGGTTACCATAACGCACAGCCA | 0.176
CCTTATGGGTCACTGACAGGTTATAGCATTTGGA | 0.464
CCTTCCGGGTCACTCCAGGTTATAGCATCGGAGT | 2.37
TTACCAAGGTGAAGGTGGTTGATCCCTCTGTAGA | 0.829
TGTCAAAGTTAAAAGGTAACGTAAGTATCCACAC | -0.237
GTACCAAGGTGAATCGGTCGTTGATGAGTAGGCG | 0.486
ACTAGCAGGCCAAGTTTGGGTCACACAAACAAAG | 1.04
TTTAGCAGGCCAGAGGGTCACTCAAGAGGTACGG | -0.313
ACTAGCAGGCCAAGGGTCACTCCAGATTAGTCCG | 0.269
AGAATGAAGTTATACGTAGATCAGGGAAGAAAGT | -0.66
ATCGAAAGGTCGAGGTGAGTCTAGAGAAAGGGAA | 0.76
GCATAAAGGTAATACAAGGTGAAAGTCCGATTGT | 0.994
